Records with an inconclusive call do not appear. Calls of active or inactive are those of the source. Calls come from the whole dose curve; as a rule, active = well fitted curve in the direction sought with a large enough effect; inconclusive = small, poorly fitted or top-dose-only effect, or another doubt; inactive = no such curve, though single readings can be large; an effect the other way counts as inactive or inconclusive.
What was measured:
WaGa = assay: qHTS assay to identify novel small-molecules to repurpose for Merkel cell carcinoma treatment (AID 1296009); settings: MCC and control cell lines, CellTiter-Glo viability, 72 h; series mostly up to 46 µM; note: nearly all actives have a fitted effect of over 60% in size
In short: (§1)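 CellTiter-Glo luminescence after 72 hr compound exposure at 37 degree celsius gave cell viability. Libraries NPC and MIPE were run as 8- and 11-point dose responses; RLUs normalized to DMSO (negative) and no-cell (cytotoxicity) controls.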

CASKI = assay: Primary qHTS to identify gynecologic anti-cancer compounds using libraries of approved drugs and bioactive compounds (AID 1345084); settings: Gynecologic cancer cell panel viability, ATPlite luminescence, 48 h; series mostly up to 57.5 µM; note: nearly all actives have a fitted effect of over 55% in size
In short: (§2)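 Measured: luminescence after ATPlite addition (15 min, RT). Exposure: 48 h, 37 C, 5% CO2.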

HeLa = assay: as above; settings: Gynecologic cancer cell panel viability, ATPlite luminescence, 48 h; series mostly up to 57.5 µM
In short: as §2

JEG-3 = assay: as above; settings: Gynecologic cancer cell panel viability, ATPlite luminescence, 48 h; series mostly up to 57.5 µM
In short: as §2

UISO = assay: qHTS assay to identify novel small-molecules to repurpose for Merkel cell carcinoma treatment (AID 1296009); settings: MCC and control cell lines, CellTiter-Glo viability, 72 h; series mostly up to 46 µM; note: nearly all actives have a fitted effect of over 60% in size
In short: as §1

C33A = assay: Primary qHTS to identify gynecologic anti-cancer compounds using libraries of approved drugs and bioactive compounds (AID 1345084); settings: Gynecologic cancer cell panel viability, ATPlite luminescence, 48 h; series mostly up to 57.5 µM; note: nearly all actives have a fitted effect of over 55% in size
In short: as §2

CAOV3 = assay: as above; settings: Gynecologic cancer cell panel viability, ATPlite luminescence, 48 h; series mostly up to 57.5 µM
In short: as §2

Es-2 = assay: as above; settings: Gynecologic cancer cell panel viability, ATPlite luminescence, 48 h; series mostly up to 57.5 µM
In short: as §2

Hek293T = assay: as above; settings: Gynecologic cancer cell panel viability, ATPlite luminescence, 48 h, control line for the selectivity index; series mostly up to 57.5 µM
In short: as §2

Measured: Potency
Potency is the fitted concentration of half-maximal effect.

CCN(CC)CCOc1ccc(/C(=C(\Cl)c2ccccc2)c2ccccc2)cc1
inactive: CASKI | HeLa | JEG-3
active: WaGa 26.6 µM

CC(=O)OC/C=C(C)/C=C/C=C(C)/C=C/C1=C(C)CCCC1(C)C
not listed: WaGa
inactive: all other assays above

CC(C)(C)C1CCC(CC2=C(O)c3ccccc3C(=O)C2=O)CC1 (stereo not given)
not listed: UISO
inactive: all other assays above

CC[N+](CC)(CC)CCOC(=O)C(C1CCCC1)C1CCCC1
active: WaGa 9.44 µM
not listed: CASKI | UISO
inactive: all other assays above

O=S(=O)(O)c1ccc2nc(-c3ccccc3)[nH]c2c1
not listed: WaGa | C33A
inactive: all other assays above

CC(=O)Oc1ccc(C2(c3ccc(OC(C)=O)cc3)Oc3ccccc3NC2=O)cc1
inactive: C33A

Nc1ccc2c(c1)CN1C(=O)c3ccccc3C1=N2
active: CASKI 6.31 µM | Es-2 10 µM | JEG-3 11.2 µM
inactive: UISO

Cc1nc(N)nc(N)c1-c1ccc(Cl)c(Cl)c1
active: C33A 0.447 µM | CASKI 1.41 µM | Es-2 1 µM | HeLa 11.2 µM | Hek293T 1.58 µM | JEG-3 11.2 µM
inactive: CAOV3

O=C1NCCN1CCN1CCC(c2cn(-c3ccc(F)cc3)c3ccc(Cl)cc23)CC1
active: WaGa 10.6 µM | C33A 20 µM | CASKI 35.5 µM | Hek293T 31.6 µM

CCC[C@H](N[C@@H](C)C(=O)N1[C@H](C(=O)O)C[C@@H]2CCCC[C@@H]21)C(=O)OCC
not listed: WaGa
inactive: all other assays above

CN1CCC(Nc2ncc3ncnc(Nc4ccc(F)c(Cl)c4)c3n2)CC1
inactive: UISO | CASKI | Es-2 | HeLa

Cc1ccc(/C=N/n2c(-c3ccccc3)csc2=S)cc1
not listed: WaGa | UISO
inactive: all other assays above

CC[N+]1(CC)CCC(=C(c2ccccc2)c2ccccc2)C1C (stereo not given)
not listed: WaGa | JEG-3 | UISO
inactive: all other assays above

CCCCCCCCCCCCCCCCCCNC(=O)OC1CCN(C(=O)OC[C@H](COC(=O)N(Cc2cccc[n+]2CC)C(=O)c2ccccc2OC)OC)CC1
active: UISO 6.68 µM | CAOV3 15.8 µM | CASKI 15.8 µM
inactive: JEG-3

CCCCCCOC(=O)NC(=N)c1ccc(NCc2nc3cc(C(=O)N(CCC(=O)OCC)c4ccccn4)ccc3n2C)cc1
not listed: WaGa | Es-2 | Hek293T
inactive: all other assays above

Cc1cc(OCCOCC[N+](C)(C)Cc2ccccc2)ccc1C(C)(C)CC(C)(C)C
active: UISO 4.22 µM
inactive: Es-2 | HeLa | JEG-3

O=c1[nH]sc2cc(Cl)ccc12
inactive: WaGa | CASKI | HeLa | JEG-3

Oc1ccc(CCNCCCCCCNCCc2ccccc2)cc1O
active: WaGa 10.6 µM
inactive: Es-2 | HeLa | Hek293T | JEG-3

CN1CC[C@H](c2c(O)cc(O)c3c(=O)cc(-c4ccccc4Cl)oc23)[C@H](O)C1
active: UISO 0.473 µM | C33A 1.26 µM | CASKI 0.708 µM | Es-2 0.708 µM | HeLa 0.794 µM
inactive: JEG-3

CC(C)C[C@H](NC(=O)CNC(=O)[C@H](Cc1ccc(O)cc1)NC(=O)[C@H](CO)NC(=O)[C@H](Cc1c[nH]c2ccccc12)NC(=O)[C@H](Cc1cnc[nH]1)NC(=O)[C@@H]1CCC(=O)N1)C(=O)N[C@@H](CCCN=C(N)N)C(=O)N1CCC[C@H]1C(=O)NCC(N)=O (stereo in doubt)
inactive: WaGa

O=C1Nc2cc(Cl)ccc2Oc2ccccc21
not listed: UISO
inactive: all other assays above

CCCCCOc1ccccc1/C(=C\SC)n1ccnc1
active: UISO 18.8 µM
not listed: WaGa | HeLa
inactive: all other assays above

CCCCCCCCCCCCCCCC[N+](C)(C)Cc1ccccc1
inactive: JEG-3
active: UISO 4.22 µM | C33A 28.2 µM | CAOV3 20 µM | HeLa 25.1 µM

COc1c(C)c2c(c(O)c1C/C=C(\C)CCC(=O)OCCN1CCOCC1)C(=O)OC2
inactive: WaGa | CAOV3 | JEG-3

CO[C@@H]1[C@@H](O[C@@H]2O[C@H](C)[C@@H](O[C@H]3C[C@@](C)(O)[C@@H](O)[C@H](C)O3)[C@H](N(C)C)[C@H]2O)[C@@H](CC=O)C[C@@H](C)[C@@H](O[C@@H]2CC[C@H](N(C)C)[C@@H](C)O2)/C=C/C=C/C[C@@H](C)OC(=O)C[C@H]1OC(C)=O
not listed: WaGa | CAOV3
inactive: all other assays above

Cc1oc(-c2ccccc2)nc1CCC(=O)c1ccc(CC2SC(=O)NC2=O)cc1 (stereo not given)
not listed: WaGa
inactive: all other assays above

NC(=O)C1(N2CCCCC2)CCN(CCCN2c3ccccc3CCc3ccc(Cl)cc32)CC1
active: C33A 25.1 µM

O=C(O)Cc1ccc(OCCNC[C@H](O)c2ccccc2)cc1
not listed: WaGa | UISO
inactive: all other assays above

C[N+](C)(CCOc1ccccc1)Cc1cccs1
not listed: WaGa | CAOV3
inactive: all other assays above

CN1CCC(N(Cc2cccs2)c2ccccc2)CC1
not listed: UISO
inactive: all other assays above

Nc1nc(=O)n([C@@H]2O[C@H](CO)[C@@H](O)[C@@H]2F)cc1I
not listed: WaGa | UISO
inactive: all other assays above

Cc1ccc(CCn2c3c(c4cc(Cl)ccc42)CN(C)CC3)cn1
not listed: WaGa
inactive: all other assays above

CCC1=C[C@@H]2CN(C1)Cc1c([nH]c3ccccc13)[C@@](C(=O)OC)(c1cc3c(cc1OC)N(C)[C@H]1[C@@](O)(C(=O)OC)[C@H](OC(C)=O)[C@]4(CC)C=CCN5CC[C@]31[C@@H]54)C2
active: UISO 0.0119 µM | CAOV3 10 µM

CC(COc1ccccc1)NN (stereo not given)
not listed: WaGa | UISO
inactive: all other assays above

CCOC(=O)N1CCC(Nc2ccc(Cl)cc2N)CC1
not listed: UISO
inactive: all other assays above

CO/N=C(/C(=O)N[C@@H]1C(=O)N2C(C(=O)OCOC(=O)C(C)(C)C)=C(C)CS[C@H]12)c1csc(N)n1
not listed: WaGa | CAOV3
inactive: all other assays above

CCCCN(CCN(CCCC)C(=O)N1CCOCC1)C(=O)N1CCOCC1
not listed: UISO
inactive: all other assays above

CN(C)c1cc2c(Nc3ccc4c(cnn4Cc4ccccc4)c3)ncnc2cn1
not listed: WaGa | UISO
inactive: all other assays above
